From PubChem BioAssay (NCATS)
Inconclusive results are not listed. Active and inactive are the calls of the source. The call rests on the fitted dose curve; in most records, active means well fitted curve in the direction sought with a large enough effect; inconclusive means small, poorly fitted or top-dose-only effect, or another doubt; inactive means no such curve, though single readings can be large; an effect the other way counts as inactive or inconclusive. Positions of bridges follow the written chain, without caps; N, C: chain ends. Non-standard residues stand in square brackets, D forms with d. Residues, ends and D or L forms follow the SMILES beside them. ξ: configuration not given here. *: point of attachment. Octanoyl(6-Me) = CCC(C)CCCCC(=O)*; ξThr(3R) = C[C@@H](O)C(N)C(=O)O; dDab = NCC[C@@H](N)C(=O)O; Dab = NCC[C@H](N)C(=O)O

Key:
[1] = qHTS of pediatric cancer cell lines to identify multiple opportunities for drug repurposing: Primary screen for BT-12 cells (AID 1347101); further: nearly all actives have a fitted effect of over 25% in size; further: potency means the concentration at half of the fitted maximal effect
Method in brief: (§1)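 Cells (500-1,000/well) rested 5 h, then received compounds for 48 h; metabolically active cells were measured by CellTiter-Glo luminescence. Final concentrations spanned up to 46 µM (MIPE, 11-point) or 0.59 nM-46 µM (NPC, 8-point) in primary screens, 11-point in follow-ups.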

[2] = qHTS of pediatric cancer cell lines to identify multiple opportunities for drug repurposing: Primary screen for Rh18 cells (AID 1347102); further: nearly all actives have a fitted effect of over 65% in size; further: potency means the concentration at half of the fitted maximal effect
Method in brief: (§2)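 Cells (500-1,000/well) in growth media were settled 5 h at 37 degrees C, then given compounds for 48 h. Viability was read as CellTiter-Glo luminescence. Primary runs used MIPE at 11 points (0.78 nM-46 µM) and NPC at 8 points (0.59 nM-46 µM); follow-ups used 11 points.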

[3] = qHTS of pediatric cancer cell lines to identify multiple opportunities for drug repurposing: Primary screen for OHS-50 cells (AID 1347103); further: nearly all actives have a fitted effect of over 40% in size; further: potency means the concentration at half of the fitted maximal effect
Method in brief: as §1

[4] = qHTS of pediatric cancer cell lines to identify multiple opportunities for drug repurposing: Primary screen for Rh41 cells (AID 1347108); further: nearly all actives have a fitted effect of over 70% in size; further: potency means the concentration at half of the fitted maximal effect;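 on activity change, negative = cytotoxic: luminescence drop marks cytotoxic hits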
Method in brief: (§3)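 Following a 5-hour attachment period, cells at 500-1,000/well received compounds and were cultured for 48 hours. CellTiter-Glo was added and luminescence read to estimate viable, metabolically active cells.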

[5] = qHTS of pediatric cancer cell lines to identify multiple opportunities for drug repurposing: Confirmatory screen for NB1643 cells (AID 1347109); further: nearly all actives have a fitted effect of over 45% in size; further: potency means the concentration at half of the fitted maximal effect
Method in brief: as §2

[6] = qHTS of pediatric cancer cell lines to identify multiple opportunities for drug repurposing: Confirmatory screen for A673 cells (AID 1347110);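 further: cells exposed to compound for 48 h before the viability read; nearly all actives have a fitted effect of over 65% in size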; further: potency means the concentration at half of the fitted maximal effect
Method in brief: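 qHTS titration format: primary MIPE 0.78 nM-46 µM (11 pts), NPC 0.59 nM-46 µM; confirmation 11 pts. 48 h, CTG luminescence.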

[7] = qHTS of pediatric cancer cell lines to identify multiple opportunities for drug repurposing: Confirmatory screen for SK-N-MC cells (AID 1347111);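 further: cells exposed to compound for 48 h before the readout; nearly all actives have a fitted effect of over 70% in size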; further: potency means the concentration at half of the fitted maximal effect
Method in brief: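 Metabolically active cells were quantified by ATP-dependent luminescence (CellTiter-Glo, 15 min at room temperature) following 48 h treatment. Cells had been plated at 500-1,000 per well and settled for 5 h beforehand.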

[8] = qHTS of pediatric cancer cell lines to identify multiple opportunities for drug repurposing: Confirmatory screen for BT-12 cells (AID 1347112); further: potency means the concentration at half of the fitted maximal effect; nearly all actives have a fitted effect of over 55% in size
Method in brief: as §2

[9] = qHTS of pediatric cancer cell lines to identify multiple opportunities for drug repurposing: Confirmatory screen for LAN-5 cells (AID 1347113); further: nearly all actives have a fitted effect of over 65% in size; further: potency means the concentration at half of the fitted maximal effect
Method in brief: as §2

[10] = qHTS of pediatric cancer cell lines to identify multiple opportunities for drug repurposing: Confirmatory screen for BT-37 cells (AID 1347117); details: BT-37 pediatric cancer cells, viability; activity change, negative = cytotoxic: at 45.9 µM (top of the series); further: nearly all actives have a fitted effect of over 55% in size; further: potency means the concentration at half of the fitted maximal effect
Method in brief: as §2

[11] = qHTS of pediatric cancer cell lines to identify multiple opportunities for drug repurposing: Confirmatory screen for TC32 cells (AID 1347118);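 further: cells exposed to compound for 48 h before the read; nearly all actives have a fitted effect of over 65% in size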; further: potency means the concentration at half of the fitted maximal effect
Method in brief: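 Measured quantity: luminescence from CellTiter-Glo, reflecting metabolically active TC32 cells following 48 h of compound. Curves came straight from multi-point titrations, with 8 or 11 points in primary and 11 in confirmatory screening.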

[12] = qHTS of pediatric cancer cell lines to identify multiple opportunities for drug repurposing: Confirmatory screen for MG 63 (6-TG R) cells (AID 1347119); further: nearly all actives have a fitted effect of over 55% in size; further: potency means the concentration at half of the fitted maximal effect
Method in brief: as §2

[13] = qHTS of pediatric cancer cell lines to identify multiple opportunities for drug repurposing: Primary screen for RD cells (AID 1347104); further: nearly all actives have a fitted effect of over 55% in size; further: potency means the concentration at half of the fitted maximal effect
Method in brief: as §3

[14] = qHTS of pediatric cancer cell lines to identify multiple opportunities for drug repurposing: Primary screen for MG 63 (6-TG R) cells (AID 1347105); further: nearly all actives have a fitted effect of over 50% in size; further: potency means the concentration at half of the fitted maximal effect
Method in brief: as §3

[15] = qHTS of pediatric cancer cell lines to identify multiple opportunities for drug repurposing: Primary screen for control Hh wild type fibroblast cells (AID 1347106)
Method in brief: as §2

[16] = qHTS of pediatric cancer cell lines to identify multiple opportunities for drug repurposing: Primary screen for Rh30 cells (AID 1347107); further: nearly all actives have a fitted effect of over 75% in size
Method in brief: as §2

[17] = qHTS of pediatric cancer cell lines to identify multiple opportunities for drug repurposing: Confirmatory screen for DAOY cells (AID 1347114); further: nearly all actives have a fitted effect of over 65% in size; further: potency means the concentration at half of the fitted maximal effect
Method in brief: (§4)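 Viability measured as metabolically active cells via CellTiter-Glo luminescence following 48 hours of compound exposure, 11-point dilutions in confirmatory testing. 500-1,000 cells/well plated 5 hours before dosing; controls were DMSO and 2.3 µM bortezomib.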

[18] = qHTS of pediatric cancer cell lines to identify multiple opportunities for drug repurposing: Confirmatory screen for NB-EBc1 cells (AID 1347115);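 further: cells exposed to compound for 48 h before the viability read; nearly all actives have a fitted effect of over 45% in size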
Method in brief: as §2

[19] = qHTS of pediatric cancer cell lines to identify multiple opportunities for drug repurposing: Confirmatory screen for SJ-GBM2 cells (AID 1347116); further: nearly all actives have a fitted effect of over 60% in size
Method in brief: as §4

Measured: Potency

COc1cc(C=CC(=O)CC(=O)C=Cc2ccc(O)c(OC)c2)ccc1O
active: [1] 44.4 µM | [2] 38.2 µM | [3] 39.5 µM | [4] 30.3 µM | [5] 30.2 µM | [6] 10.7 µM | [7] 15.1 µM | [8] 38 µM | [9] 26.9 µM | [10] 30.2 µM | [11] 9.55 µM | [12] 26.9 µM

Cc1ccc(O)c(C(CCN(C(C)C)C(C)C)c2ccccc2)c1 (stereo unspecified)
inactive: [1] | [2] | [13] | [14] | [15] | [16] | [4]

O=C(Nc1ccc(Oc2ccnc3[nH]ccc23)c(F)c1)c1cccn(-c2ccc(F)cc2)c1=O
inactive: [1] | [2] | [13] | [14] | [15] | [16]

CC(=O)C1=C(O)C=C2Oc3c(C(C)=O)c(O)c(C)c(O)c3C2(C)C1=O (stereo unspecified)
active: [1] 1.72 µM | [3] 1.72 µM
inactive: [2] | [14] | [15] | [16] | [4]

COc1ccnc2[nH]cc(C(=O)C(=O)N3CCN(C(=O)c4ccccc4)C[C@@H]3C)c12
inactive: [1] | [2] | [3] | [14] | [15] | [16] | [4]

C[C@]12C=CC(=O)N[C@@H]1CC[C@H]1[C@H]3CC[C@@H](C(=O)Nc4cc(C(F)(F)F)ccc4C(F)(F)F)[C@@]3(C)CC[C@@H]12
inactive: [1] | [2] | [13] | [14] | [15] | [16]

C[C@@H]1[C@H](C)CC[C@]2(C(=O)O)CC[C@]3(C)C(=CC[C@@H]4[C@@]5(C)C[C@@H](O)[C@H](O)[C@@](C)(CO)[C@H]5CC[C@]43C)[C@@H]12
inactive: [1] | [2] | [13] | [14] | [15] | [16] | [4]

NC(=O)c1cccc(-c2cccc(OC(=O)NC3CCCCC3)c2)c1
inactive: [1] | [2] | [13] | [14] | [15] | [4]

CCC(C)CCCCC(=O)N[C@@H](CCN)C(=O)NC(C(=O)N[C@H](CCN)C(=O)N[C@@H]1CCNC(=O)C([C@@H](C)O)NC(=O)[C@@H](CCN)NC(=O)[C@@H](CCN)NC(=O)[C@@H](CC(C)C)NC(=O)[C@H](Cc2ccccc2)NC(=O)[C@H](CCN)NC1=O)[C@@H](C)O (stereo partly drawn) ({Octanoyl(6-Me)}-[Dab][ξThr(3R)][dDab][dDab][Dab]F[dL][dDab][dDab][ξThr(3R)]; lactam 4-C)
inactive: [1] | [2] | [13] | [14] | [15] | [16] | [4]

C[C@@H]1CC[C@@]2(OC1)OC1CC3C4CC=C5CC(O)CCC5(C)C4CCC3(C)C1[C@@H]2C (stereo partly specified)
inactive: [1] | [2] | [13] | [14] | [15] | [16] | [4]

O=C1c2cccc(O)c2C(=O)c2c(O)cc(CO)cc21
inactive: [1] | [2] | [3] | [14] | [15] | [16] | [4]

O=C1NC(O)CCN1[C@@H]1O[C@H](CO)[C@H](O)[C@H]1O (stereo partly specified)
inactive: [1] | [2] | [13] | [14] | [15] | [16] | [4]

COC(=O)[C@@H]1[C@H]2C[C@@H]3c4[nH]c5ccccc5c4CCN3C[C@@H]2CC[C@@H]1O
not listed: [3] | [8]
inactive: all other assays above

COc1ccc2cc([S+]([O-])Cc3ncc(C)c(OC)c3C)nc2c1
inactive: [1] | [2] | [13] | [14] | [15] | [16]

COc1ccc(C[C@@H](C)[C@@H](C)Cc2ccc(OC)c(OC)c2)cc1OC
inactive: [2] | [9] | [19]
active: [1] 0.863 µM | [3] 0.685 µM | [7] 10.4 µM | [17] 11.7 µM | [11] 4.14 µM | [12] 9.27 µM

CCOC(=O)C=C[C@H](C[C@@H]1CCNC1=O)NC(=O)[C@@H](CC(=O)[C@@H](NC(=O)c1cc(C)on1)C(C)C)Cc1ccc(F)cc1
inactive: [1] | [2] | [13] | [14] | [15] | [4]

CCCCCCCCCCCC(CC1OC(=O)C1CCCCCC)OC(=O)C(CC(C)C)NC=O (stereo unspecified)
inactive: [1] | [2] | [13] | [14] | [15] | [4]

CON=C(C(=O)N[C@@H]1C(=O)N2C(C(=O)O)=C(Cn3ccc(=N)n3CCO)CS[C@H]12)c1csc(N)n1
inactive: [1] | [2] | [13] | [14] | [15] | [16] | [4]

NC(=O)N1CCC(CC(=O)N2CCC([C@H]3c4ncc(Br)cc4CCc4cc(Cl)cc(Br)c43)CC2)CC1
inactive: [15]
active: [1] 21.7 µM | [3] 8.63 µM | [13] 20.9 µM | [14] 18.7 µM

Cc1cnn(C)c1C(=O)Nc1cc(Nc2ccc3c(C=Cc4ccccn4)n[nH]c3c2)ccc1F
active: [1] 10.9 µM | [3] 38.5 µM | [13] 18.7 µM
inactive: [15]
